Here are results for 30 molecules from PubChem BioAssay AID1566 (Sanford-Burnham Center for Chemical Genomics, 2009).

SMILES strings stand for the structures. Out of some 290,000 compounds screened, about 1,800 (0.62%) were called active. This is one part of a sample in which actives are shown more often than they occur. Cut-off read from the data, not from the text of the source: active = inhibition above about 50%; inactive = the rest.

As a reminder, the inhibition is the relative decrease from the control value, in per cent.

A short description of this test: NOD2 signaling inhibitors, cell-based, luminescence, uHTS, HEK293 (AID 1566). As to conditions: HEK293 NOD2/NF-kB luciferase reporter, at 4 µM, hits give high values. In general terms: Reporter assays use an easily measured gene product as a stand-in for the process of interest.
In the case of `COc1ccc(CN2CCN(Cc3ccc4cc(F)ccc4n3)CC2CCO)c(C)c1C` (stereo not given), the inhibition was -1.2% (inactive). Next, `Cc1nc2nc(SCc3ccc([N+](=O)[O-])cc3)[nH]c2cc1Br`: -1% (inactive); `C=CCNC(=O)NC(=O)Cn1c(=O)c2c(ncn2CC)n(Cc2ccccc2)c1=O`: 17.8% (inactive); `O=C(CCc1n[nH]c(=O)[nH]c1=O)N/N=C/c1ccco1`: 11.3% (inactive).

Turning to `COc1ccc(-c2ncccc2O)cc1`, the inhibition was -2.7% (inactive). As for `COc1ccccc1N1C(=O)c2ccc(C(=O)Nc3ccccc3O)cc2C1=O`, the figure is -3.6% (inactive). As for `COc1ccc(CS(=O)(=O)/C(Cl)=C(/Cl)C(=O)Nc2ccc(OC)nc2)cc1`, the figure is 79.2% (active). Next, `O=C(O)c1cccc(CN2C(=O)S/C(=C/c3cccc([N+](=O)[O-])c3)C2=O)c1`: -10.3% (inactive); `COc1ccccc1/C=C/C(C)=O`: -13.4% (inactive). Take `Cc1ccc(Cn2c(SC3CCOC3=O)nc3ccccc3c2=O)cc1` (stereo not given): the inhibition is -3.1% (inactive).

As to `Cc1cccc2cc(CN(Cc3ccco3)C(=O)Nc3cccc(C#N)c3)c(Cl)nc12`, the inhibition was 55.3% (active). With `CCc1ccc(-c2nc(CSCC(=O)NCc3ccco3)c(C)o2)cc1`, the inhibition was 50% (active). For the molecule `CCN(CC)S(=O)(=O)c1cccc(C(=O)Nc2nnc(C)s2)c1`, the inhibition was 10.5% (inactive).

On to `CCC(CC)c1nnc(NC(=O)C2CC(=O)N(C3CCCC3)C2)s1` (stereo not given), for which the inhibition is 8% (inactive). As for `O=S(=O)(Nc1cc(Sc2cccc3cccnc23)c(O)c2ccccc12)c1ccccc1`, the figure is 95.9% (active); as for `COc1ccccc1-n1c(SCC(=O)N2CCOCC2)nc2ccccc2c1=O`, 2.8% (inactive). `COc1ccc(-c2ccc3ccccc3n2)cc1`: the inhibition was -226% (inactive). As for `COc1ccccc1NC1=C(C)C(=O)CC1`, the figure is 5.8% (inactive); as for `CCCCCc1nc2sc3c(c2c(=O)n1NC(=O)c1ccc([N+](=O)[O-])cc1)CC(C)(C)OC3`, 5.3% (inactive); as for `COc1ccc(C(=O)NCc2ccc(-c3nc4ccccc4s3)cc2)cc1OC`, -45.5% (inactive). Next, `CCN(Cc1ccccc1)C(=O)Cn1c(=O)n(CCC(=O)N2CCCCC2)c(=O)c2sccc21`: 1.5% (inactive). `CC(=O)O/N=C/c1c(Cl)n(C)c2ccccc12`: the inhibition is -6.2% (inactive). On to `COC(=O)C(CO)NC(=O)C(C)NC(=O)CNC(=O)OCc1ccccc1` (stereo not given), for which the inhibition is 9% (inactive). `COc1cc(C(=O)OCC(=O)N2CCCCC2C)ccc1OCc1c(C)noc1C` (stereo not given): the inhibition is -27.2% (inactive).

For `COc1ccc(-c2csc(N3CCC(c4ccccc4)CC3)n2)cc1`, the inhibition was 13.7% (inactive). Take `Nc1ncc(-c2ccccc2)c(-c2ccc(OCc3ccccc3)cc2O)n1`: the inhibition was 13.4% (inactive). Next, `Cc1nc(N2CCN(c3ccccn3)CC2)c2c(C)c(C(=O)Nc3c(F)cc(F)cc3Br)sc2n1`: 33.9% (inactive); `O=C(NCCc1cccc(Cl)c1)c1ccc(OC2CCN(Cc3ccccn3)CC2)cc1`: 53.1% (active). Next, `NS(=O)(=O)c1ccc(CCNC(=O)c2ccc3ccccc3n2)cc1`: -17.8% (inactive).

Take `O=C(NNC(=O)c1ccc[nH]1)Nc1cc(Cl)cc(Cl)c1`: the inhibition was 2.1% (inactive).
